# Assay results from PubChem BioAssay (EPA / NIEHS).
# Inconclusive results are not listed. More than one record can exist for a structure, and the calls need not agree. Calls of active or inactive are those of the source. Rule for the calls, unless noted: active = hit-call score of the fitted dose curve at least 0.9, where 1 is the maximum; inconclusive = response in the unintended direction; inactive = score below 0.9.
# Assays:
# [1] = CEETOX_H295R_11DCORT: CeeTox H295R High-throughput Steroidogenesis Assay for 11-Deoxycortisol (11DCORT) (AID 2283432; active = hit-call score of the fitted dose curve at least 0.9, where 1 is the maximum; inactive = score below 0.9;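 for AC50: human adrenal H295R cells prestimulated with 10 µM forskolin for 48 h; 11-deoxycortisol secreted into the medium measured by LC-MS/MS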); settings: actives raise or lower the signal
# How it was run: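 Adrenal carcinoma line H295R, run per OECD 456 with minor changes, was forskolin-stimulated (10 uM, 48 h) before a 48 h chemical exposure at 0.1% DMSO. Secreted 11-deoxycortisol was quantified by HPLC-MS/MS.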
# [2] = CEETOX_H295R_OHPREG: CeeTox H295R High-throughput Steroidogenesis Assay for OH-Pregnenolone (OHPREG) (AID 2283434; active = hit-call score of the fitted dose curve at least 0.9, where 1 is the maximum; inactive = score below 0.9); settings: actives raise or lower the signal
# How it was run: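 Hormone levels in spent medium were measured by tandem mass spectrometry following liquid-liquid extraction. Cells (H295R) had been forskolin-stimulated (10 uM, 48 h) before a 48 h chemical exposure at 0.1% DMSO, with activity fitted in both directions against DMSO.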
# [3] = CEETOX_H295R_OHPROG: CeeTox H295R High-throughput Steroidogenesis Assay for OH-Progesterone (OHPROG) (AID 2283435; active = hit-call score of the fitted dose curve at least 0.9, where 1 is the maximum; inactive = score below 0.9;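 for AC50: human adrenal H295R cells primed 48 h with 10 µM forskolin; 17alpha-hydroxyprogesterone secreted into medium measured by HPLC-MS/MS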); settings: actives raise or lower the signal
# How it was run: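 H295R, 10 uM forskolin prestim 48 h; cmpd in 0.1% DMSO 48 h; medium MTBE-extracted, HPLC-MS/MS for OH-progesterone; 7-pt std curve; bidirectional fit vs DMSO; MTT viability, chemicals diluted until viability >/=70%.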
# [4] = CEETOX_H295R_CORTIC: CeeTox H295R High-throughput Steroidogenesis Assay for Corticosterone (CORTIC) (AID 2283437; active = hit-call score of the fitted dose curve at least 0.9, where 1 is the maximum; inactive = score below 0.9;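 note: corticosterone secreted into medium quantified by mass spectrometry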); settings: actives raise or lower the signal
# How it was run: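 Corticosterone secreted into medium is measured by reverse-phase HPLC with tandem MS following liquid-liquid extraction. Cells are forskolin-stimulated (10 uM, 48 h) before 48 h test exposure; activity fitted in both directions against DMSO.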
# [5] = CEETOX_H295R_CORTISOL: CeeTox H295R High-throughput Steroidogenesis Assay for Cortisol (AID 2283438; active = hit-call score of the fitted dose curve at least 0.9, where 1 is the maximum; inactive = score below 0.9;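 note: cortisol secreted into medium quantified by LC-MS/MS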); settings: actives raise or lower the signal
# How it was run: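 Forskolin 10 uM 48 h prestim → test cmpd in DMSO (0.1% final) 48 h → medium MTBE-extracted → LC-MS/MS cortisol vs 7-pt std curve. Gain/loss of signal fitted vs DMSO. MTT viability in same wells.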
# [6] = CEETOX_H295R_DOC: CeeTox H295R High-throughput Steroidogenesis Assay for DOC (AID 2283439; active = hit-call score of the fitted dose curve at least 0.9, where 1 is the maximum; inactive = score below 0.9); settings: actives raise or lower the signal
# How it was run: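 Readout: 11-deoxycorticosterone in culture medium by reverse-phase C18 HPLC with ESI+ tandem MS after MTBE extraction. Cells: H295R, forskolin-primed (10 uM, 48 h), chemical-treated 48 h; DMSO 0.1% final. Activity fitted bidirectionally versus DMSO.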
# [7] = CEETOX_H295R_PROG: CeeTox H295R High-throughput Steroidogenesis Assay for Progesterone (PROG) (AID 2283442; active = hit-call score of the fitted dose curve at least 0.9, where 1 is the maximum; inactive = score below 0.9;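 for AC50: human H295R adrenal cells primed with 10 µM forskolin before dosing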); settings: actives raise or lower the signal
# How it was run: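 Measured analyte is progesterone secreted by H295R cells at 48 h of chemical treatment, following 10 uM forskolin priming. Quantitation used HPLC-MS/MS against a 7-point standard curve; cytotoxicity was checked by MTT absorbance.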
# [8] = molecular target: human Ephrin type-A Receptor 1 (EphA1), EPHA1 (gene 2041) (UniProt P21709); test: NVS_ENZ_hEphA1: NovaScreen (NVS) Enzymatic Assay for human Ephrin type-A Receptor 1 (EphA1) (AID 2283158);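 note: activity is signal loss versus DMSO meaning EphA1 kinase inhibition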
# Sequence of human Ephrin type-A Receptor 1 (EphA1), EPHA1 (gene 2041) (P21709 whole entry, looked up): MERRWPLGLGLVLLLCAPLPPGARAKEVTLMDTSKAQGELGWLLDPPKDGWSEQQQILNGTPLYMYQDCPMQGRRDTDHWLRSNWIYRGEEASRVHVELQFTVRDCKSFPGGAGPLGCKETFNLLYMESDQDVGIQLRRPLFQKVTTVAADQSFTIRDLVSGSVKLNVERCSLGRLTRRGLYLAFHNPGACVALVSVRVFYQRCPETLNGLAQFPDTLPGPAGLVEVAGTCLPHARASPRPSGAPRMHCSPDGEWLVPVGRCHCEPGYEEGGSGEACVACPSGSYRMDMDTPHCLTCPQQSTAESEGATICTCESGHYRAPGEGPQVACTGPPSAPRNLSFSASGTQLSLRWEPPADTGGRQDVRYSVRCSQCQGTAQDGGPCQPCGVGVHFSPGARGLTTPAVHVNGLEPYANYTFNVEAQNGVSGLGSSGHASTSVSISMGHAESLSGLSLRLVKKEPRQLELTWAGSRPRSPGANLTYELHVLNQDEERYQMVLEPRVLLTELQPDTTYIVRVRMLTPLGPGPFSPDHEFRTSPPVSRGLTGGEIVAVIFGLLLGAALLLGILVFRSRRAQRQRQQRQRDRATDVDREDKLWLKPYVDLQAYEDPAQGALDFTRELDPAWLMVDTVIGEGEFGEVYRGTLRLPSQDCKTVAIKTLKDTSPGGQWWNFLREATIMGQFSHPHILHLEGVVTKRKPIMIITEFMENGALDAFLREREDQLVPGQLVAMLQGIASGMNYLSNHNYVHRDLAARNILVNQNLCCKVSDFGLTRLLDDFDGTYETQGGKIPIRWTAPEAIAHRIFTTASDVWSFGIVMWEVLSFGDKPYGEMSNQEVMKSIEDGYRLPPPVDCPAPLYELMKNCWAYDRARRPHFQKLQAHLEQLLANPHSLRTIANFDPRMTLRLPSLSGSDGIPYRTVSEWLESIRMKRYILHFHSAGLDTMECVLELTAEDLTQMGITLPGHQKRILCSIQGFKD
# How it was run: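 Here the EphA1 protein is recombinant and the substrate fluorescent, with electrophoretic separation before fluorescence detection at 1 hour. Signal loss against DMSO defines activity; plate controls included; follow-up concentration series reach 50 uM.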
# [9] = molecular target: Peroxisome proliferator-activated receptor gamma (Homo sapiens) (UniProt P37231); test: NVS_NR_hPPARg: NovaScreen (NVS) Nuclear Receptor Binding Assay for human Peroxisome Proliferator-activated Receptor gamma (PPARg) (AID 2283370)
# Sequence of Peroxisome proliferator-activated receptor gamma (Homo sapiens) (P37231 whole entry, looked up, the tested form may be a part): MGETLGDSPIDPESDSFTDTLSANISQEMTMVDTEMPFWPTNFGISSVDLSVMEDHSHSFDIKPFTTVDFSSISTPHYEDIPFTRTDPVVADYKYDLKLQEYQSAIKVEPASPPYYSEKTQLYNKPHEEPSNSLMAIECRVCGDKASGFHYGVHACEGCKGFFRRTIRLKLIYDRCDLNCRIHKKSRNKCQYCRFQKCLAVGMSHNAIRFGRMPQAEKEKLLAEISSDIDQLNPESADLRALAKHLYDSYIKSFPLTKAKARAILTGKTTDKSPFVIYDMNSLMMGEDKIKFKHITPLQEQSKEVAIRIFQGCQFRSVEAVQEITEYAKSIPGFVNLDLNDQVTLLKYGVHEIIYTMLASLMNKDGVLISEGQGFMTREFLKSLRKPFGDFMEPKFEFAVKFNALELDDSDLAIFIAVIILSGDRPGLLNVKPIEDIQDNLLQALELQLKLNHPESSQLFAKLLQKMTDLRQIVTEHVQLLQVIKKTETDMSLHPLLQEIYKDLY
# How it was run: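 Extracted receptor protein, cell-free; compound incubated 2 h then fluorescence polarization read. Baseline: DMSO. Actives from 25 uM duplicate screen re-run across concentrations.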
# [10] = molecular target: Peroxisome proliferator-activated receptor gamma (Homo sapiens) (UniProt P37231); test: OT_PPARg_PPARgSRC1_0480: Odyssey Thera (OT) 8-hour Protein-Complementation Assay for Peroxisome Proliferator-activated Receptor Gamma / SRC-1 Co-activator (AID 2283387);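 note: nuclear to cytoplasmic split Venus YFP fluorescence ratio reporting PPARg SRC-1 interaction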
# How it was run: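 Protein-fragment complementation in HEK293T: Venus YFP halves (residues 1-158, 159-239, mutated to IFP1/IFP2) fused to PPARg/SRC-1. 8 h exposure; N/C ratio at 488 nm; DMSO negative control.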
# [11] = molecular target: Bile acid receptor (Homo sapiens) (UniProt Q96RI1); test: OT_FXR_FXRSRC1_0480: Odyssey Thera (OT) 8-hour HEK293T Protein-Complementation Assay for Farnesoid X receptor/SRC-1 Co-activator (AID 2283383)
# Sequence of Bile acid receptor (Homo sapiens) (Q96RI1 whole entry, looked up, the tested form may be a part): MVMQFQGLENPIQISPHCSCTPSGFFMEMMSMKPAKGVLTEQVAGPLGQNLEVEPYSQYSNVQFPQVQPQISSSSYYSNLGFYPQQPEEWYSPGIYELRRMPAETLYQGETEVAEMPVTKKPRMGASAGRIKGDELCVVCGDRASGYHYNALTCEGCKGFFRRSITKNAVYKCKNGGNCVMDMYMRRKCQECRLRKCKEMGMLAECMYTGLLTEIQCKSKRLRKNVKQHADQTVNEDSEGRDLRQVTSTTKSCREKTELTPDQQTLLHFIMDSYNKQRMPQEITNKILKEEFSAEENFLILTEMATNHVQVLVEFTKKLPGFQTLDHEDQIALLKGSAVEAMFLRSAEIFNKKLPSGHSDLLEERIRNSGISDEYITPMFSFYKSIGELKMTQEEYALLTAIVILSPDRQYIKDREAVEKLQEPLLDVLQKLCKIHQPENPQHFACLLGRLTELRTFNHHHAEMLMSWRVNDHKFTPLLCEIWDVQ
# How it was run: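 Human kidney HEK293T cells carried FXR/SRC-1 fragment-complementation constructs. Compounds were added and incubated 8 h. Reporter reassembly upon receptor–co-activator interaction was then quantified by fluorescence, with curves fitted in the positive direction relative to DMSO.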
# [12] = CCTE_Deisenroth_AIME_384WELL_CTox_Active: Cytotoxicity Assessment (CTOX) in CCTE's 384-well Estrogen Receptor Transactivation Assay with AIME metabolic competence (metabolism positive), Deisenroth Lab (AID 2284037);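 note: chemicals first conditioned 2 h by alginate-bound induced rat liver S9 before cells; activity means signal loss indicating cell death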
# How it was run: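 Cytotoxicity in VM7Luc4E2 breast cells, 24 hour, measured as protease-substrate fluorescence loss, after 2-hour metabolic conditioning with induced rat hepatic S9 in alginate microspheres. Concentrations 0.002 - 200 uM, 10 points, bidirectional fitting.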
# [13] = molecular target: Nucleoli Translocation, AR (gene 367) (UniProt P10275); test: UPITT_HCI_U2OS_AR_TIF2_Nucleoli_Antagonist: University of Pittsburgh U2OS Androgen Receptor-Transcriptional Intermediary Factor 2 (AR-TIF2) Antagonism High Content Imaging Assay for Nucleoli Translocation (AID 2283997)
# Sequence of Nucleoli Translocation, AR (gene 367) (P10275 whole entry, looked up): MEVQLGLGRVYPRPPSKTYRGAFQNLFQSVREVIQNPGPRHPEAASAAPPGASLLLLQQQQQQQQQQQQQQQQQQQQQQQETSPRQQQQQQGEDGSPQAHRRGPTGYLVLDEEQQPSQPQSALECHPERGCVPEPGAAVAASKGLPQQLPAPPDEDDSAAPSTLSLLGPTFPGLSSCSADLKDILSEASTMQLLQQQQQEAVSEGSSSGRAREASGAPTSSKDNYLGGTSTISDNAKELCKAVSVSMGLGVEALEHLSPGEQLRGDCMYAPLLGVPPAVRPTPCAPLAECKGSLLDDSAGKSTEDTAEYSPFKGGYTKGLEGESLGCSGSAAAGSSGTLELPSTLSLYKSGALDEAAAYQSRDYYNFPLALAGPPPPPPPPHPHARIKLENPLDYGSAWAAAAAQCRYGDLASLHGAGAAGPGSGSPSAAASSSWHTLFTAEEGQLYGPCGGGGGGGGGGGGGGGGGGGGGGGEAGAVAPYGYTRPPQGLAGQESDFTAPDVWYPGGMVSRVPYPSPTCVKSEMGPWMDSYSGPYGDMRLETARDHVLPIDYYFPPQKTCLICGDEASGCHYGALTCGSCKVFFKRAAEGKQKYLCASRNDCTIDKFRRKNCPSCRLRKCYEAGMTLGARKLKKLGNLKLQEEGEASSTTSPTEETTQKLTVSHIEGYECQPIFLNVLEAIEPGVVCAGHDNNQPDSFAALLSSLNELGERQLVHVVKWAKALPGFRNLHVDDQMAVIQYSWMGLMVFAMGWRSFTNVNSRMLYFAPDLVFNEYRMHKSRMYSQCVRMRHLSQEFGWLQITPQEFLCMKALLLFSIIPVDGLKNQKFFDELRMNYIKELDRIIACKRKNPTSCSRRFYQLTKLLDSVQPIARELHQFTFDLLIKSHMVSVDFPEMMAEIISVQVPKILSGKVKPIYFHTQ
# How it was run: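 Measured quantity was AR-RFP fluorescence localized to nucleoli in engineered U2OS cells also bearing TIF2-GFP, acquired on automated high-content imagers. Primary testing used 20 uM compound; actives were confirmed in triplicate wells.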
# [14] = molecular target: Ratio of Nucleoli Translocation and Cytoplasm, AR (gene 367) (UniProt P10275); test: UPITT_HCI_U2OS_AR_TIF2_Nucleoli_Cytoplasm_Ratio_Antagonist: University of Pittsburgh U2OS Androgen Receptor-Transcriptional Intermediary Factor 2 (AR-TIF2) Antagonism High Content Imaging Assay for Ratio of Nucleoli Translocation and Cytoplasm (AID 2283999);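 note: antagonists lower the DHT-driven ratio of nucleolar to cytoplasmic red signal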
# Sequence of Ratio of Nucleoli Translocation and Cytoplasm, AR (gene 367) (P10275 whole entry, looked up, the tested form may be a part): as the sequence (P10275 whole entry, looked up) above
# How it was run: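 Human osteosarcoma U2OS line, AR fused to RFP, coactivator TIF2 fused to GFP. Cpds 20 uM final, 0.2% DMSO (screen); 0.195–50 uM final, 0.5% DMSO (CRC). Endpoint: nucleoli/cytoplasm red signal ratio, DHT as baseline, loss-of-signal antagonist mode.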
# [15] = molecular target: Ratio of Nucleoli Translocation and Cytoplasm, AR (gene 367) (UniProt P10275); test: UPITT_HCI_U2OS_AR_TIF2_Nucleoli_Cytoplasm_Ratio_Agonist: University of Pittsburgh U2OS Androgen Receptor-Transcriptional Intermediary Factor 2 (AR-TIF2) Agonism High Content Imaging Assay for Ratio of Nucleoli Translocation and Cytoplasm (AID 2284000);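 note: hits raise the red nucleolar to cytoplasm ratio above vehicle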
# How it was run: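 Read-out first: nucleolar-to-cytoplasm ratio of red (AR-RFP) signal, quantified by high-content imaging in U2OS cells co-expressing TIF2-GFP. Activity is scored as signal increase over DMSO. Single-point screening used 20 uM final (0.2% DMSO).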
# [16] = CCTE_Padilla_ZF_Score.General: CCTE's 144 Hour Post-fertilization zebrafish Assay Score for General Malformation, Padilla Lab (AID 2284411; active = hit-call score of the fitted dose curve at least 0.9, where 1 is the maximum; inactive = score below 0.9)
# How it was run: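 Wild-type zebrafish embryos were plated singly at 6-8 hpf in 10% Hanks' and exposed in sealed wells at 26C until rinsed on 5 dpf. At 6 dpf two blinded assessors scored mortality, hatching and malformations by stereomicroscopy; gain-of-signal versus DMSO.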
# [17] = molecular target: Cytochrome P450 2C19 (Homo sapiens) (UniProt P33261); test: NVS_ADME_hCYP2C19: NovaScreen (NVS) CYP450-related Enzyme Activity (ADME) Assay for human CYP2C19 (AID 2283113);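 note: potency for inhibition seen as loss of fluorescent signal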
# How it was run: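 Biochemical CYP2C19 inhibition screen: insect-cell recombinant protein plus fluorescent substrate, 1 h, fluorescence intensity. Acetonitrile defined baseline activity. Single 10 uM concentration in duplicate, with concentration-response follow-up for actives.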
# [18] = CPHEA_Stoker_NIS_Cytotoxicity: Cytotoxicity Assessment for CPHEA's Radioactive Iodide Uptake (RAIU) Assay for Sodium/Iodide Symporter (NIS) Inhibition, Stoker and Laws Labs (AID 2283897);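 for AC50: active means loss of ATP signal versus DMSO meaning cytotoxicity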
# How it was run: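 ATP luminescence (Cell Titer Glo) measured viability, with loss of signal normalized to DMSO controls. Cells: hNIS-HEK293T-EPA, seeded 40 hours prior. Dosing: 0.001–100uM, 2 hours, room temperature, uptake buffer pH 7.4.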
# [19] = CCTE_Shafer_MEA_acute_firing_rate_mean: CCTE's Neural Acute Assay for Mean Firing Rate, Shafer Lab (AID 2284009; active = hit-call score of the fitted dose curve at least 0.9, where 1 is the maximum; inactive = score below 0.9;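 note: analyzed for loss of signal so actives lower firing rate relative to DMSO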)
# How it was run: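 Percent change in well-mean firing rate was derived from extracellular spikes detected at 8x rms noise (300-5000 Hz band-pass) before and after a 40-min compound exposure. Cultures were primary rat cortical neurons, tested at 0.03-40 uM.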
# [20] = CCTE_Shafer_MEA_acute_burst_number: CCTE's Neural Acute Assay for Single-Electrode Bursts, Shafer Lab (AID 2284013; active = hit-call score of the fitted dose curve at least 0.9, where 1 is the maximum; inactive = score below 0.9)
# How it was run: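 Spontaneous network activity of primary rat cortical neurons was recorded extracellularly on microelectrode arrays at 37 C, with 40-min periods before and during exposure to 0.03-40 uM compound on DIV 13 or 15.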
smiles,measurement,setting,value
Oc1cc(Cl)ccc1Cl,outcome,[1],inactive
same,outcome,[2],inactive
same,AC50,[3],25.8 µM (active)
same,outcome,[4],inactive
same,outcome,[5],inactive
same,outcome,[6],inactive
same,AC50,[7],30.6 µM (active)
Cc1ncc(C[n+]2csc(CCO)c2C)c(N)n1,outcome,[8],inactive
c1ccc(P(c2ccccc2)c2ccccc2)cc1,AC50,[9],14.9 µM (active)
same,outcome,[10],inactive
O=C(NC(=O)c1c(F)cccc1F)Nc1ccc(Oc2ccc(C(F)(F)F)cc2Cl)cc1F,AC50,[11],56.3 µM (active)
same,outcome,[10],inactive
same,AC50,[2],12.4 µM (active)
same,AC50,[3],1.37 µM (active)
same,AC50,[7],1.28 µM (active)
same,outcome,[12],inactive
O=C(O)CCCc1ccc(N(CCCl)CCCl)cc1,outcome,[8],inactive
C=COCCCl,outcome,[13],inactive
same,outcome,[14],inactive
same,outcome,[15],inactive
same,outcome,[16],inactive
CN(C)N,outcome,[13],inactive
same,outcome,[14],inactive
same,outcome,[15],inactive
CCOC(=O)NC(=S)Nc1ccccc1NC(=S)NC(=O)OCC,AC50,[17],2.84 µM (active)
same,outcome,[10],inactive
CCc1cccc(C)c1N(C(=O)CCl)[C@@H](C)COC,outcome,[9],inactive
CCOP(=O)(OCC)Oc1ccc([N+](=O)[O-])cc1,outcome,[11],inactive
same,outcome,[2],inactive
same,outcome,[3],inactive
same,outcome,[7],inactive
O=[N+]([O-])O,outcome,[18],inactive
same,AC50,[19],0.0885 µM (active)
same,outcome,[19],inactive
same,AC50,[20],0.189 µM (active)
same,outcome,[20],inactive
O=C1Nc2ccc(Cl)cc2C(c2ccccc2)=NC1O (stereo not given),outcome,[11],inactive
same,outcome,[18],inactive
O=C=Nc1ccccc1,AC50,[2],0.499 µM (active)
same,outcome,[3],inactive
same,AC50,[7],0.492 µM (active)
CCCOC(=O)c1ccccc1C(=O)OCCC,outcome,[16],inactive
CC(C)COP(=O)(OCC(C)C)OCC(C)C,outcome,[16],inactive
C=CC(=O)OCC(CC)CCCC (stereo not given),outcome,[16],inactive
CC(C)(c1cc(Cl)c(O)c(Cl)c1)c1cc(Cl)c(O)c(Cl)c1,AC50,[17],0.992 µM (active)
same,AC50,[9],1.54 µM (active)
same,outcome,[9],inactive
same,outcome,[10],inactive
same,AC50,[18],81.3 µM (active)
same,AC50,[12],159 µM (active)
COc1ccc(CO)cc1,outcome,[19],inactive
same,outcome,[20],inactive
COc1cc(OC)nc(Oc2cccc(Oc3nc(OC)cc(OC)n3)c2C(=O)O)n1,outcome,[9],inactive
same,outcome,[11],inactive
same,outcome,[13],inactive
same,outcome,[14],inactive
Oc1ccc(C2(c3ccc(O)cc3)c3ccccc3-c3ccccc32)cc1,AC50,[19],0.00883 µM (active)
same,AC50,[20],0.0359 µM (active)
O=P(O)(Oc1ccccc1)Oc1ccccc1,outcome,[18],inactive
O=CNC(N1CCN(C(NC=O)C(Cl)(Cl)Cl)CC1)C(Cl)(Cl)Cl (stereo not given),AC50,[17],5.96 µM (active)
same,AC50,[1],50 µM (active)
same,outcome,[2],inactive
same,outcome,[3],inactive
same,outcome,[4],inactive
same,outcome,[5],inactive
same,outcome,[6],inactive
same,outcome,[7],inactive
same,outcome,[18],inactive
same,outcome,[13],inactive
same,outcome,[14],inactive
same,outcome,[15],inactive
CC(=O)/C=C/c1ccccc1,outcome,[8],inactive
O=P1(NCCCl)OCCCN1CCCl (stereo not given),outcome,[8],inactive
Cc1cc(C)c(C2=C(OC(=O)CC(C)(C)C)C3(CCCC3)OC2=O)c(C)c1,outcome,[9],inactive
same,outcome,[11],inactive
same,AC50,[1],72.4 µM (active)
same,outcome,[4],inactive
same,AC50,[5],69.2 µM (active)
same,outcome,[6],inactive
same,outcome,[12],inactive
